Some test systems named below: BT-549 breast; MDA-MB-435 melanoma; SW-620 colon; MCF7 breast; HCT-116 colon; HCC-2998 colon; KM12 colon; T-47D breast.
Holding throughout (experiment): NCI-60 one-dose screen, 48 h (100 = growth as untreated, 0 = no growth, -100 = all killed)
Conditions in all cases: 10 µM unless noted

About 83,000 compounds went through this panel and 20% of them were active in at least one assay; those are over-represented in the sample as a whole.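 Note: values are percent growth. 100 is the growth of untreated cells, values between 100 and 0 indicate rising inhibition; between -100 and 0 indicates cell death.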 Values without a mark were called inactive. Active and inactive are the calls of the source. Rule for the calls: active = growth percent below 10; inactive = the rest.

Turning to `O=C1NC(=O)c2cc([N+](=O)[O-])cc3cccc1c23`, the growth is 96% in the assay with BT-549 breast; 100% in the assay on MDA-MB-435 melanoma; 98.2% in the assay on SW-620 colon; 90% in the assay on MCF7 breast; 107% in the assay on HCT-116 colon; 107% with HCC-2998 colon. The growth in the assay with KM12 colon was 105%.
Consider `O=C(CSc1nc2ccc([N+](=O)[O-])cc2[nH]1)Nc1cccc(Cl)c1`, for which the growth in the assay on BT-549 breast was 17.2%; in the assay on MDA-MB-435 melanoma, 20.5%; in the assay with SW-620 colon it was 39.9%; with MCF7 breast it was 15.3%; with HCT-116 colon, 14.7%; in the assay with HCC-2998 colon it was 34.4%. Besides, the growth in the assay on KM12 colon is 23.9%.
Take `COc1cc(-c2nc(SCCC(C)C)nc(Nc3ccccc3)c2C#N)cc(OC)c1OC`: the growth in the assay with BT-549 breast is 96.4%; in the assay with MDA-MB-435 melanoma, 92.9%; in the assay on SW-620 colon it was 104%; with MCF7 breast it was 92.7%; with HCT-116 colon it was 91.7%; with HCC-2998 colon, 116%. Also, the growth in the assay on KM12 colon is 100%.
Consider `C=C1C(=O)O[C@H]2[C@H]1CC/C(COC(=O)NCc1ccc(Cn3c(=O)sn(-c4ccc(Cl)cc4)c3=O)cc1)=C\CC[C@@]1(C)O[C@@H]21`, for which the growth was 66.1% in the assay with BT-549 breast; 82.9% in the assay on MDA-MB-435 melanoma; 6.67% (active) in the assay with SW-620 colon; 33.1% in the assay on MCF7 breast; 22.1% in the assay on HCT-116 colon; 107% in the assay with HCC-2998 colon.
As for `COc1cc(OC)cc(C(=O)Nc2cc(-c3cccnc3)nc(NCCCN3CCOCC3)n2)c1`, the growth in the assay on T-47D breast was 72.8%; in the assay with MDA-MB-435 melanoma, 102%; with MCF7 breast, 88%; in the assay with HCT-116 colon, 89.2%; with HCC-2998 colon, 123%; in the assay on KM12 colon, 104%.
Turning to `CCN(CC)c1ccc(/C=C/c2ccc3cc(C)ccc3[n+]2CC)cc1`, the growth in the assay on BT-549 breast is 1.38% (active); with MDA-MB-435 melanoma, -33.3% (active); in the assay with SW-620 colon, 17.6%; in the assay with MCF7 breast, 3.46% (active); in the assay on HCT-116 colon, 7.53% (active); in the assay on HCC-2998 colon it was 16.5%.
For `CCN(CC)c1cc(N)c(Cc2c(N)cc(N(CC)CC)cc2Cl)c(Cl)c1`, the growth with BT-549 breast is 24.9%; with MDA-MB-435 melanoma, 38.7%; with SW-620 colon it was 80%; in the assay on MCF7 breast, 24.7%; with HCT-116 colon, 38.3%; with HCC-2998 colon, 47%.
Regarding `C=C(C)[C@@H]1CC[C@]2(COC(=O)c3ccccc3C(=O)O)CC[C@]3(C)[C@H](CC[C@@H]4[C@@]5(C)CC[C@H](OC(=O)c6ccccc6C(=O)O)C(C)(C)[C@@H]5CC[C@]43C)[C@@H]12`, the growth is 28.1% [100 µM] in the assay on BT-549 breast; 30.8% [100 µM] with MDA-MB-435 melanoma; 41.7% [100 µM] with SW-620 colon; 48.6% [100 µM] in the assay with MCF7 breast; 21.3% [100 µM] in the assay on HCT-116 colon; 4.42% [100 µM] (active) with HCC-2998 colon. The growth in the assay on KM12 colon was 11.8% [100 µM].
As for `Nc1nc(N)c2c(n1)NC(c1ccc(F)cc1)C1CCc3ccccc3C1=N2` (stereo not given), the growth in the assay with T-47D breast was 49.7%; in the assay with MDA-MB-435 melanoma, 54.4%; with MCF7 breast, 26.9%; in the assay on HCT-116 colon, 31.9%; in the assay with HCC-2998 colon, 71.2%; in the assay with KM12 colon it was 50.1%.
On to `CCCCCC1CCCCN1C(=O)OCCCC` (stereo not given), for which the growth is 99.1% in the assay on T-47D breast; 105% with MDA-MB-435 melanoma; 111% in the assay with SW-620 colon; 109% in the assay with HCT-116 colon; 104% in the assay with KM12 colon.
Regarding `CC(C)=CCC[C@](C)(O)[C@H]1CC[C@]2(C)[C@@H]1CC[C@@H]1[C@@]3(C)CC/C(=N/O)C(C)(C)[C@@H]3CC[C@]12C`, the growth with BT-549 breast was 1.19% [100 µM] (active); in the assay on MDA-MB-435 melanoma, 5.38% [100 µM] (active); with SW-620 colon, -48% [100 µM] (active); with MCF7 breast it was 10% [100 µM]; with HCT-116 colon, -9.52% [100 µM] (active); in the assay on HCC-2998 colon it was 10.9% [100 µM]. Also, the growth in the assay on KM12 colon is 15.8% [100 µM].
As for `CCCCC(CC)COC(=O)C[N+](C)(C)CCOC(c1ccccc1)c1ccccc1` (stereo not given), the growth with BT-549 breast is 17.6%; with MDA-MB-435 melanoma, 0.527% (active); with SW-620 colon it was 52.2%; with MCF7 breast, 33.6%; in the assay with HCT-116 colon, 31.7%; with HCC-2998 colon, 3.56% (active).
Take `COc1ccc(OC)c(NC=O)c1`: the growth with BT-549 breast was 109%; with MDA-MB-435 melanoma, 104%; in the assay on SW-620 colon, 105%; in the assay on MCF7 breast, 96.4%; with HCT-116 colon, 101%; with HCC-2998 colon, 103%. Further, the growth in the assay with KM12 colon is 109%.
`CC(=O)OC[C@]12CC[C@@H]([C@@H](C)C(N)=O)[C@@H]1[C@H]1CC[C@@H]3[C@@]4(C)CC[C@H](OC(C)=O)C(C)(C)[C@@H]4CC[C@@]3(C)[C@]1(C)CC2`: the growth with BT-549 breast was -55.1% [100 µM] (active); in the assay on MDA-MB-435 melanoma, -63.8% [100 µM] (active); with SW-620 colon, -55.1% [100 µM] (active); in the assay with MCF7 breast it was -45.6% [100 µM] (active); in the assay on HCT-116 colon it was -84.2% [100 µM] (active); with HCC-2998 colon, -68.1% [100 µM] (active). In the assay on KM12 colon, the growth was -62.1% [100 µM] (active).
For the compound `Cc1cc(C)c(O)c(CNCCCCCCNCc2cc(C)cc(C)c2O)c1`, the growth in the assay on T-47D breast is -60.8% (active); with MDA-MB-435 melanoma, -90.8% (active); with MCF7 breast, -81.4% (active); in the assay on HCT-116 colon, -42.9% (active); in the assay with KM12 colon, -38.2% (active).
On to `O=C(CSc1nccc(Nc2ccc(S(=O)(=O)Nc3ccccn3)cc2)n1)c1ccc(Cl)cc1`, for which the growth is 50.6% with T-47D breast; 118% in the assay with MDA-MB-435 melanoma; 91.4% with MCF7 breast; 92.2% in the assay with HCT-116 colon; 106% in the assay with HCC-2998 colon; 97.6% with KM12 colon.
For `CC1Cc2ccc(OCCN(C)C)cc2C1=O` (stereo not given), the growth was 99.3% in the assay on BT-549 breast; 102% with MDA-MB-435 melanoma; 101% in the assay on SW-620 colon; 100% in the assay with MCF7 breast; 95.4% in the assay with HCT-116 colon; 109% in the assay with HCC-2998 colon.
Consider `CS(=O)(=O)c1cccnn1`, for which the growth is 95.2% in the assay with T-47D breast; 104% in the assay on MDA-MB-435 melanoma; 94% with MCF7 breast; 96.5% in the assay on HCT-116 colon; 110% in the assay with HCC-2998 colon; 106% with KM12 colon.
As to `Cc1cccc(C[C@H](NC(=O)Nc2ccc(C)cc2F)C(=O)N[C@@H]2C(=O)N3C[C@H](O)C[C@H]3C(=O)N3CCN(C)C[C@H]3C(=O)N[C@@H](C)C(=O)N3C[C@H](C)C[C@H]3C(=O)O[C@H]2C)c1`, the growth was 22.1% in the assay on BT-549 breast; 21.8% in the assay on MDA-MB-435 melanoma; 47.6% in the assay on SW-620 colon; 26.7% in the assay with MCF7 breast; 14.8% in the assay with HCT-116 colon; 35.7% with HCC-2998 colon. For the same compound, the growth in the assay with KM12 colon was 43.7%.

Source of the values: PubChem BioAssay (NCI).
